Screening data: PubChem BioAssay, several laboratories
BJeLR viability: BJeLR cell viability loss. 300,000 tested, 0.17% active. BJeLR (HRASV12) viability, CellTiter-Glo ATP luminescence, 48 h. inhibition, % (concentration not given with the values). AID 1554; in the data active = inhibition above about 50%
GDH-TPI inh: counter-screen for M. tuberculosis FBA inhibitors: GDH-TPI coupled enzymes; GDH-TPI coupled enzyme counterscreen, NADH absorbance; inhibition, % at 4.8 µM; 360,000 tested, 1.2% active; in the data active = inhibition above about 30%;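 note: 0% = DMSO wells and 100% = wells lacking the enzyme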
RecA splice inh: inhibitors of M. tuberculosis RecA intein splicing | inhibition, % (no concentration beside the values) | 290,000 tested, 0.75% active | P9WHJ3 | AID 2221 | cell-free RecA intein splicing, fluorescence; in the data active = inhibition above about 30%;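 note: 0% = vehicle wells and 100% = reference inhibitor control wells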
Target sequence (P9WHJ3 whole entry, looked up, canonical isoform): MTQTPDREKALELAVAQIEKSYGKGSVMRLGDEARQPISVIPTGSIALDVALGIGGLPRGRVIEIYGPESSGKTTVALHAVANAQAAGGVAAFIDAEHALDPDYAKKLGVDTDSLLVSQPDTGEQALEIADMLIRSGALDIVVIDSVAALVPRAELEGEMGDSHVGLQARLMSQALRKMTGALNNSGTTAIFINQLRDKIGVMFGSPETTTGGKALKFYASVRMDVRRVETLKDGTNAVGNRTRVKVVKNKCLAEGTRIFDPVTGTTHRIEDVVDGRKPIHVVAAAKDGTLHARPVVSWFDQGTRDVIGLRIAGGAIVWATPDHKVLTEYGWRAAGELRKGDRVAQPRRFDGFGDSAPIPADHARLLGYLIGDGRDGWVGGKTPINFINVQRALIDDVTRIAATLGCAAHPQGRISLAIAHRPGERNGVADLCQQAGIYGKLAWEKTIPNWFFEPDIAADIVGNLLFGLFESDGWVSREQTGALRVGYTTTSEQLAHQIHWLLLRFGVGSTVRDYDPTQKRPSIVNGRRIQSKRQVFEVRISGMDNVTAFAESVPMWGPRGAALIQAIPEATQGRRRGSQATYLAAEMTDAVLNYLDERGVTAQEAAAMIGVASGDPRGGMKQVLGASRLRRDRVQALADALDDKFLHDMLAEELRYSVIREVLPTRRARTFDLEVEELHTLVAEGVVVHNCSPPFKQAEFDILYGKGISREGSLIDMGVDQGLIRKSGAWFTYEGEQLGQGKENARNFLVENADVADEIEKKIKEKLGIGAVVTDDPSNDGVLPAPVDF
FBA Mtb inh: inhibits M. tuberculosis FBA enzyme; purified M. tuberculosis FBA, fluorescence read-out; inhibition, % at 1 µM; 360,000 tested, 2.3% active; AID 588726; in the data active = inhibition above about 27%;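 note: 0% = vehicle and 100% = reference inhibitor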
PrPC surface inh: inhibitors of human cell surface prion protein PrPC | P04156 | TR-FRET read-out | inhibition, % at 13.8 µM | 370,000 tested, 0.43% active; in the data active = inhibition above about 24%; note: 0% = median of the test wells and 100% = reference compound wells
Active calls of the source: *; i = inactive; nt = not tested or not shown; + = active, no number. This is a sample that favours compounds with a hit; in the whole collection about 4.2% have one here.

SMILES	BJeLR viability	GDH-TPI inh	RecA splice inh	FBA Mtb inh	PrPC surface inh
COc1ccc(/C=C/c2cc(C(=O)O)c3ccccc3n2)cc1	27	32*	1	3	-39
O=C(NCCN1CCC(Cc2ccccc2)CC1)C1CCCN(S(=O)(=O)c2ccccc2)C1 (stereo not given)	nt	nt	nt	nt	11
CC1CCCN(c2cccc3c2S(=O)(=O)N(Cc2cccc(Cl)c2)[C@@H](C)[C@H](c2ccccc2)O3)C1 (stereo not given in full)	nt	nt	nt	nt	-2
O=S1(=O)CCSC[C@@H](CN2CCCC2)N1	nt	nt	nt	nt	12
O=C(Nc1ccc(-c2nc3ncccc3o2)cc1)c1ccc(Br)o1	-2	57*	-5	14	1
Cc1ccc(NC(=O)c2cc(NC(=O)/C=C\C(=O)O)ccc2N2CCCCC2)cc1	1	16	48*	1	2
O=C(NN=Cc1c(F)c(F)c(F)c(F)c1F)c1ccc(NS(=O)(=O)c2cccs2)cc1	nt	36*	nt	-4	-2
COC(=O)c1ccccc1NC(=O)CSc1nc(C)cc(C)n1	3	8	-3	2	2
N#CCCN(C(=O)COC(=O)c1nc(Cl)ccc1Cl)c1ccccc1	-4	-2	3	1	-3
Cc1cccc(C(=O)Nc2ccc(C(=O)N/N=C/c3ccc(C)o3)cc2)c1	0	41*	nt	-3	7
O=[N+]([O-])c1cc(/C=N/O)ccc1N1CCCC1	1	15	-2	-6	-43
COC(=O)[C@]12C[C@H](CC(=O)NCC3CCCCC3)C(=O)N(Cc3ccco3)C1=C[C@H](C1CCCC1)O[C@@H]2C	nt	nt	nt	nt	-3
CC(=O)c1cccc(Nc2cc(C)nc3ccccc23)c1	-1	32*	-6	-6	-1
Cc1cccc(/C=N/Nc2cc(N3CCOCC3)nc(N3CCOCC3)n2)c1	-15	30	-1	-2	0
CCc1ccc[n+](-c2[nH]c(=O)sc2/C=N/N=C(\[O-])c2cccnc2)c1	0	39*	1	-5	-8
O=C(NCc1ccccc1)c1c(Cl)nc(Cl)c(Cl)c1Cl	70*	5	3	-1	-2
O=C(/C=C/c1ccc(F)cc1)Nc1ccc(S(=O)(=O)Nc2ncccn2)cc1	-2	33*	-1	2	-4
COc1cccc(-c2nnc(-c3ccc(C)o3)o2)c1	-4	1	3	179*	5
O=C(c1ccco1)N1CCN(Cc2cc(=O)oc3cc(O)ccc23)CC1	nt	26	nt	+	-1
Cc1cccc(Nc2nc(C)cc(C)c2C#N)c1	-8	9	2	1	2
Cc1ccc(-c2csc(NC(=O)c3ccc(Br)cc3)c2C(=O)O)cc1	7	7	3	0	0
CCOC(=O)c1csc(NC(=O)C2CCCN(S(=O)(=O)c3ccc(Br)s3)C2)n1 (stereo not given)	nt	nt	nt	nt	12
CCC[C@H]1[C@@H](OC(=O)Oc2ccc([N+](=O)[O-])cc2)CC[C@@]23CCCN2C(=O)CCC[C@@H]13	nt	nt	nt	nt	-2
O=C1CSC(c2cn(-c3ccccc3)nc2-c2cc3ccccc3oc2=O)N1Cc1ccco1 (stereo not given)	-15	31*	10	2	12
CCc1cc(=O)oc2c(C)c(O)c(CN(C)C)cc12	-11	32*	i	+	0
SMILES	BJeLR viability	GDH-TPI inh	RecA splice inh	FBA Mtb inh	PrPC surface inh
N#C/C(=C/c1ccc2c(c1)OCO2)C(=O)Nc1ccc(O)cc1	1	16	59*	-1	-4
Cc1c(C(c2ccc([N+](=O)[O-])cc2)c2c(C)n(C)n(-c3ccccc3)c2=O)c(=O)n(-c2ccccc2)n1C	2	7	1	-2	-4
O=C(CSCc1ccc([N+](=O)[O-])cc1)N/N=C/c1ccncc1	2	-6	-2	1	-6
O=C1OC(Cc2ccccn2)C(=O)C1=C1SCCS1 (stereo not given)	25	41*	-5	-3	-4
CCOC(=O)C1CCC(C(=O)OCC)N1c1ccc(C=O)cc1 (stereo not given)	nt	33*	nt	2	5
Cc1cccn2c(=O)c3cc(C(=O)NCCN4CCOCC4)c(=N)n(Cc4ccc(F)cc4)c3nc12	-3	7	-427	156*	11
COc1ccc(/C=N/NC(=O)CC(=O)N/N=C/c2ccc(OC)cc2)cc1	-8	10	2	0	-1
Cc1ccc(-c2cc(-c3nnc4sc(COc5ccccc5)nn34)[nH]n2)cc1	nt	nt	nt	nt	-5
Cc1ccc(OCC(=O)Nc2ccc(CN3CCOCC3)cc2)cc1C	8	2	-1	-2	7
